# Whole data set: some 33,000 sequences, median “E-score (-0.5 to 0.5)” near -0.04, cut for the highest 2% near 0.36. The sample holds the highest values, similar sequences and a random draw of the others, so the mix is not that of the screen.
# Molecular target: T1, Hmlalpha2 (UniProt P0CY09)
# T1 sequence: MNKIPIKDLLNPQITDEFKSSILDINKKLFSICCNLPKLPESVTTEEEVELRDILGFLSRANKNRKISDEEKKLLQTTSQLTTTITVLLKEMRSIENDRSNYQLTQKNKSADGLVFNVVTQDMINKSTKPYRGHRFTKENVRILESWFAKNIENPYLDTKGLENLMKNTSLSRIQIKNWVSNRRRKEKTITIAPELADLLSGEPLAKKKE
# Test: PBM E-score (8-mer binding enrichment) (E-score (-0.5 to 0.5)); higher = stronger / more preferred TF binding
# Settings: protein concentration: 200 nM; construct: GST-full length
# Procedure, shortened: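 Bound GST-tagged yeast transcription factors, applied at about 100-200 nM to double-stranded universal all-10-mer Agilent arrays, were detected with fluorescent anti-GST. Scans were normalised with masliner. A modified Wilcoxon-Mann-Whitney statistic, the E-score, was assigned to each ungapped eight-base word pooled with its reverse complement by the Universal PBM Analysis Suite.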
row,Sequence,PBM E-score
1,CCATGTCG,0.336
2,CCCCGCAC,-0.201
3,CATGTGAC,0.19
4,GTTACAAC,0.258
5,TACAGGTA,0.135
6,ACACGAAT,0.356
7,ATACGGCA,0.103
8,CTGTTTCC,-0.11
9,ATATTCTG,0.00643
10,GACATGCA,0.294
11,TAGGTTGA,0.0343
12,AACTCACT,0.0592
13,CTTTTACA,0.453
14,GCCATCTA,-0.19
15,AATAATAA,0.311
16,CTGGCGAA,-0.103
17,AAACATAC,0.267
18,AATGTTGA,0.256
19,GCGATGTA,0.366
20,AGTATGCG,0.0952
21,TAGGCGGA,0.0174
22,ACAATTAT,0.214
23,AAGATACC,-0.0459
24,ATTGTACG,0.123
25,CTTTTCAC,0.0898

row,Sequence,PBM E-score
1,ACGTTGCG,0.0728
2,CCCGCCAC,-0.152
3,CGCGTAGA,0.359
4,GATCTACA,0.345
5,ATGTCTTG,0.0125
6,GCGTGTCC,0.142
7,ATGGCGCC,-0.249
8,ACGTGTAC,0.382
9,ATGGTAGC,-0.037
10,ACTTACAA,0.29
11,TATCTACA,0.371
12,GTGTTGCA,0.187
13,GCTGTTAC,-0.0161
14,TCTTTAAA,0.0801
15,CCTAGGCG,-0.303
16,GAGGAGAA,-0.191
17,ACCATGCT,0.0386
18,CGTTAGGA,0.0405
19,AGGATATG,-0.0728
20,AGTAGAGG,-0.226
21,ACACACAG,0.364
22,GTAATAGA,0.257
23,CGTAGCAG,-0.129
24,GATTACCC,0.109
25,GTGTTTTA,0.355

row,Sequence,PBM E-score
1,TTTCAAAA,0.17
2,ACACGCCG,0.274
3,CCATGTAG,0.416
4,ATTCACCA,0.0468
5,ACTACATG,0.43
6,TGCCTCCA,-0.233
7,AACACGTC,0.377
8,AGCCACCC,-0.289
9,GACATGGC,0.224
10,CTGATTAC,0.369
11,CTACATTC,0.0322
12,ACGCAAAA,0.145
13,ATACACGC,0.449
14,AAGCATGG,-0.112
15,ATGTAAGC,0.374
16,ATTACAAC,0.4
17,ACACATAT,0.317
18,GTGTGAGA,0.0378
19,CTAAACAA,0.0668
20,CCTTGTAC,0.327
21,CTCTACAC,0.368
22,GCGTCTCC,-0.033
23,CTTACACC,0.0787
24,TCTCTGAA,-0.162
25,TCGTGTCA,0.395

row,Sequence,PBM E-score
1,ATGTAAAG,0.473
2,CACACGAC,0.223
3,AGAAGGCC,-0.213
4,TAACTCGA,0.277
5,ACGTGTCA,0.392
6,CCTTGTAA,0.454
7,GCTGAATA,0.0885
8,CAAGGGTC,-0.199
9,GAAACCAA,0.00698
10,TCAAGTAA,0.265
11,ACGTAACC,0.22
12,AAATTCCT,-0.135
13,CCTACACA,0.266
14,CCATGTGA,0.184
15,CTAATACA,0.342
16,ATACTGAT,0.126
17,CCATGTAC,0.398
18,AGTACACC,0.115
19,ACATGAGA,0.406
20,CATGTAGA,0.472
21,AACACTTC,0.138
22,GTCATGGA,-0.188
23,ATTAGCGC,0.0131
24,AAGTGTAT,0.194
25,TTCTACAA,0.314

row,Sequence,PBM E-score
1,AATACAAG,0.386
2,AGACCACT,-0.00203
3,TATGTCAA,0.426
4,AACGTAAT,0.379
5,CTACAAAA,0.0813
6,CACGTGTA,0.444
7,CTGGAAAG,-0.217
8,ACACGCAC,0.382
9,CAGCTACC,-0.168
10,CACACGCA,0.19
11,CGTTTAAC,0.365
12,ACACATGT,0.394
13,GTACACCA,0.089
14,AGCATTGA,-0.135
15,AACTCTAA,0.0318
16,ACATGTTC,0.371
17,ACCATGTG,0.188
18,CAGCTGTA,-0.117
19,ATACACCG,0.145
20,CCGCGTAG,0.294
21,CTATTCCC,-0.203
22,CTGTTGTA,0.253
23,AATACAAC,0.315
24,CTGTTGAA,0.259
25,ACTTTACA,0.429

row,Sequence,PBM E-score
1,AGTGTAAA,0.38
2,AGAATGGG,-0.307
3,CTACATGC,0.429
4,GTTTGGCA,-0.0431
5,AGTTCTCA,0.0389
6,CACGTAAG,0.244
7,AACATACT,0.255
8,CACGTTGG,0.109
9,TCATGGAA,-0.157
10,AGACACAA,0.172
11,ACGTTATC,0.145
12,CTGCACAC,0.0406
13,CTGTATTC,0.255
14,GCATTTCA,-0.082
15,GAAGCAAA,0.156
16,ACTTACAT,0.43
17,ACTTGCCA,-0.0087
18,AAACACAA,0.322
19,AATATGTC,0.167
20,AGATGTTA,0.201
21,AGATGCCA,-0.254
22,ACCATGTA,0.467
23,AAGTGTAG,0.0742
24,ATGTAGTG,0.332
25,GCCAGACA,-0.163

row,Sequence,PBM E-score
1,TAATGTCA,0.155
2,CAACGGAG,-0.12
3,TCGTAAAA,0.237
4,CTGAATTC,0.0173
5,GTTGTATA,0.38
6,ACACGGCT,0.32
7,AACACGAA,0.386
8,GCCCCTCC,-0.277
9,CCCGACAG,-0.191
10,TGGTAAAA,0.266
11,TCTGCGCA,-0.00074
12,CGTCGAAC,0.0323
13,CACACGGA,0.0896
14,AGGGGCCG,-0.365
15,ATCTGGGG,-0.267
16,CTGGGAGA,-0.262
17,GTGTGTCA,0.307
18,ATGCTGTA,0.136
19,CTTACGCA,0.341
20,TGCCTACA,0.0851
21,GAAGTCTC,-0.247
22,CTTGAATC,-0.0387
23,CTGTACAC,0.291
24,TAACACGA,0.469
25,AAGATCAG,-0.187

# Reference: the supplement of paper PMC3334620
